Measured values taken from PubChem BioAssay AID1490 (National Center for Advancing Translational Sciences (NCATS), 2009).
Where “and” joins values, the source holds several entries; their conditions need not be identical. Equal entries are not always repeated. Screen size: about 310,000 compounds; about 11,000 (3.5%) were called active. Roughly 4% stayed inconclusive and do not appear here. This excerpt belongs to a sample that is enriched for actives. A number with no mark means an inactive call. Calls follow the shape of the dose curve; as a rule, active = well fitted inhibition curve with a large enough effect; inconclusive = small, poorly fitted or top-dose-only effect, or another doubt; inactive = no such curve, though single readings can be large or run the other way.

Biological target: 4'-phosphopantetheinyl transferase ffp (Bacillus subtilis) (UniProt Q9F4F7)
Assay: qHTS Assay for Inhibitors of Bacillus subtilis Sfp phosphopantetheinyl transferase (PPTase);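 also: the enzyme is Sfp with the accession as filed and its product quenches rhodamine fluorescence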;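 as to largest response in the series, negative = inhibition: 0% = enzyme reaction without inhibitor and -100% = no enzyme wells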
Conditions: Biochemical Sfp PPTase activity
Procedure, shortened: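 Fluorescence-quenching assay: 15 nM Sfp-PPTase preincubated 15 min at room temperature with compound, then 5 uM rhodamine-CoA and 12.5 uM BHQ-2-labelled YbbR peptide added. Fluorescence (ex 525/em 598 nm) read at start and after 30 min; difference gives rate.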
Potency is read from the fitted curve at half-maximal effect.

Row | Compound | largest response in the series, negative = inhibition | Potency
1 | CN(C)C(=O)Oc1ccc2c(c1)O/C(=C\c1ccccc1)C2=O | 2.07% | 
2 | Cc1noc(C)c1CSc1nc2cc(S(=O)(=O)N3CCOCC3)ccc2o1 |  | 20 µM (active)
3 | CN=C(NC#N)NCCSCc1nc[nH]c1C | 5.33% and -12.8% and 5.86% | 
4 | CN(c1ccccc1)c1ccc([N+](=O)[O-])c2nonc12 | -10.3% | 
5 | Nc1ccc(-c2ccc(N)c(N)c2)cc1N | -2.55% | 
6 | COc1ccc2[nH]cc(CCNCc3ccc(Br)cc3)c2c1 | -23.1% | 
7 | O=C(Cc1ccccc1)N1CCN(C2CCCCCC2)CC1 | -9.44% | 
8 | CCC1(c2ccccc2)C(=O)NC(=O)N(C)C1=O (stereo unspecified) | 9.18% | 
9 | C[C@@H]1C[C@@H]2O[C@H]2/C=C\C=C\C(=O)Cc2c(Cl)c(O)cc(O)c2C(=O)O1 |  | 15.8 µM (active)
10 | Cc1c(C(=O)O)cccc1-n1c(C)cc(/C=C2\C(=O)NC(=O)N(c3ccc4c(c3)OCO4)C2=O)c1C | -16.8% | 
11 | CNP1(NC)=Nc2nn(-c3ccccc3)c(N)c2C(c2ccccc2)=N1 | 2.05% | 
12 | Cc1nc2ccccn2c1P(=S)(N1CCCCC1)N1CCCCC1 |  | 56.2 µM (active)
13 | COc1ccccc1NC(=O)N1C[C@@H]2C[C@@H](C1)c1cccc(=O)n1C2 | 13.6% | 
14 | CC[N+]1(C)CCCC(OC(=O)C(O)(c2ccccc2)c2ccccc2)C1 (stereo unspecified) | 15.8% and 11.5% | 
15 | CC(C)CN1CCN(Cc2ccccc2C(F)(F)F)CC1CCO (stereo unspecified) | 6.48% | 
16 | CCOC(=O)c1c(C)c(C(=O)N2CCC3(CC2)OCCO3)c(C)n1CC | -3.49% | 
17 | O=C(CCN1CCCCC1)NCC(=O)Nc1ccc(Br)cc1C(=O)c1ccccc1 | -17.5% | 
18 | COC(=O)N(c1ccc(OC)cc1)P1(=S)OCCC(C)O1 (stereo unspecified) |  | 12.6 µM (active)
19 | CCNC[C@H](O)c1cccc(O)c1 | 18.1% | 
20 | Cc1cccc(N2C(=O)NC(=O)/C(=C\c3cnn(-c4ccccc4)c3)C2=O)c1 |  | 39.8 µM (active)
21 | O=C(Nc1cccc(F)c1)N1CC[C@@]2(CCCN(C(=O)Oc3ccccc3)C2)C1 | -5.07% | 
